Assay [1] is described as follows: Viability qHTS for spleen associated tyrosine kinase inhibitor (SYKi) naive MV4-11 cells (AID 1963823). Also: nearly all actives have a fitted effect of over 40% in size. The procedure, abridged: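 Luminescence from CellTiter-Glo, developed 10 min at room temperature, gave viability of MV4-11 cells never exposed to SYK inhibitor. Cells (500/well) had been incubated with compounds for 72 hr under standard culture conditions.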
Assay [2] is described as follows: Viability qHTS for spleen associated tyrosine kinase inhibitor (SYKi) drug resistant MV4-11 cells (AID 1963824). Also: nearly all actives have a fitted effect of over 35% in size. The essentials:
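SYK inhibitor-resistant MV4-11 AML cells, 500 per well, added to predispensed compounds and incubated 72 hr at 37 C, 5% CO2. Viability measured by CellTiter-Glo luminescence after 10 min at room temperature.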

Assay [3] can be described thus: Quantitative highthroughput screen to assess conditional lethalithy of P12 Ichikawa cells grown in Human Plasma-Like Medium with dialyzed fetal bovine serum (HPLM+ds) (AID 1963879). Also: nearly all actives have a fitted effect of over 35% in size. As to Viability: series mostly up to about 46 µM. As to conditions: Potency: viability. The procedure, abridged: (§1)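 Each medium arm—HPLM with 10% dialyzed FBS, or RPMI1640 with 5 mM glucose and 10% untreated or dialyzed FBS—was screened against an 11-point, 3-fold compound titration for 48 h at 37 °C, with CellTiter-Glo luminescence as endpoint.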

Assay [4] is described as follows: Quantitative highthroughput screen to assess conditional lethalithy of P12 Ichikawa cells grown in RPMI1640 with dialyzed fetal bovine serum (RPMI+ds) (AID 1963880). Also: nearly all actives have a fitted effect of over 35% in size. As to conditions: Potency: P12-Ichikawa viability. The essentials: as §1
Assay [5] can be described thus: Quantitative highthroughput screen to assess conditional lethalithy of P12 Ichikawa cells grown in RPMI1640 with untreated serum (RPMI+s) (AID 1963881). Also: nearly all actives have a fitted effect of over 35% in size. As to conditions: Potency: viability. The essentials:
as §1

Assay [6] is described as follows: Quantitative highthroughput screen to assess conditional lethalithy of SEM cells grown in Human Plasma-Like Medium with dialyzed fetal bovine serum (HPLM+ds) (AID 1963882). Also: nearly all actives have a fitted effect of over 35% in size. As to Viability: series mostly up to about 46 µM. The procedure, abridged: as §1
Assay [7] in a line: Quantitative highthroughput screen to assess conditional lethalithy of SEM cells grown in RPMI1640 with unreated serum (RPMI+s) (AID 1963883). Also: nearly all actives have a fitted effect of over 35% in size.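 As to Viability: 100% = DMSO wells and 0% = empty wells without cells.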 The procedure, abridged: as §1
Assay [8] in a line: Quantitative highthroughput screen to assess conditional lethalithy of SEM cells grown in RPMI1640 with dialyzed fetal bovine serum (RPMI+ds) (AID 1963884). Also: nearly all actives have a fitted effect of over 35% in size.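 As to Viability: series mostly up to about 46 µM; 100% = DMSO control wells and 0% = empty wells without cells.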 The procedure, abridged:
as §1

Assay [9] can be described thus: Quantitative highthroughput screen to assess conditional lethalithy of NOMO1 cells grown in Human Plasma-Like Medium with dialyzed fetal bovine serum (HPLM+ds) (AID 1963878). Also: nearly all actives have a fitted effect of over 35% in size. The procedure, abridged:
as §1

Assay [10] in a line: Cellular viability qHTS for adrenocortical cancer (ACC) cell line SW-13 (AID 1963989). Also: nearly all actives have a fitted effect of over 65% in size.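 As to activity (max response): cells grown in serum-free medium with ITS supplement; % is scaled to controls: 0 for no effect and ±100 for the full control effect.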 The following applies: SW-13 ACC cells viability, CellTiter-Glo, 48 h; activity (max response): stronger effect = lower value. The procedure, abridged:
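Luminescent ATP read-out (CellTiter-Glo, 20 min at room temperature) measured metabolically competent SW-13 cells after 48 h compound treatment. Final concentrations spanned up to 46 uM; bortezomib served as positive control.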

Assay [11] can be described thus: Cellular viability qHTS for adrenocortical cancer (ACC) cell line NCI-H295R (AID 1963990). Also: nearly all actives have a fitted effect of over 60% in size. The procedure, abridged: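 IC50 and maximal efficacy derive from four-parameter logistic modelling of titration curves, with reads scaled between DMSO-only wells (0%) and doxorubicin hydrochloride (100% inhibition). Compounds spanned up to 46 uM over 48 h.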

Values joined by “and” are separate entries in the source; they are usually repeats but may differ in a detail not shown here. Equal entries are not always repeated. Records with an inconclusive call do not appear. Some compounds were tested as several samples or in several runs, with calls that do not always agree. Active and inactive are the calls of the source. Calls follow the shape of the dose curve; as a rule, active = well fitted curve in the direction sought with a large enough effect; inconclusive = small, poorly fitted or top-dose-only effect, or another doubt; inactive = no such curve, though single readings can be large; an effect the other way counts as inactive or inconclusive.

Consider 17 compounds from PubChem BioAssay (NCATS).
Potency is read from the fitted curve at half-maximal effect.

As to `CN1CCCN(C(=O)c2cccc(-c3ccc(C=C4C(=O)Nc5ccc(Cl)cc54)o3)c2)CC1`, the Potency is 517 nM (active) in [1]; 461 nM (active) in assay [2]; 2.96 µM (active) in assay [3]; 14.8 µM (active) in assay [4]; 5.9 µM (active) in assay [5]; 5.9 µM (active) in [6]. Further, the values for the Potency in assay [7] and in assay [8] were 1.32 µM (active) and 1.87 µM (active), respectively.
In the case of `Cc1ccc(C(=O)Nc2ccc(CN3CCN(C)CC3)c(C(F)(F)F)c2)cc1C#Cc1cnc2cccnn12`, the Potency result in assay [1] is “inactive”. Besides, the Potency in [2] was 5.3 nM (active); in assay [9], 0.935 µM (active); in [10] it was 3.16 µM (active); in [11], 4.47 µM (active).
Take `CCC[C@H](Nc1nc(-c2ccc(NC(=O)NCC)c(OC)c2)ncc1C)c1cccnc1`: the Potency in assay [1] was 74.2 nM (active); in [2], 118 nM (active); in [3], 0.0418 µM (active); in assay [4], 0.0418 µM (active); in assay [6] it was 0.0418 µM (active); in assay [10] it was 0.224 µM (active).
Turning to `N#CCNC(=O)c1ccc(-c2ccnc(Nc3ccc(N4CCOCC4)cc3)n2)cc1`, the Potency in assay [1] is 411 nM (active); in assay [2], 580 nM (active) and 934 nM (active); in [9] it was 23.5 µM (active); in [6], 11.8 µM (active); in assay [10] it was 25.1 µM (active).
As for `CCc1cccc(CC)c1NC(=O)N1Cc2[nH]nc(NC(=O)c3ccc(N4CCN(C)CC4)cc3)c2C1`, the Potency in [1] was 1.46 µM (active) and 1.66 µM (active); in assay [2], 1.03 µM (active) and 1.05 µM (active); in assay [6], 4.18 µM (active); in assay [7], 1.66 µM (active); in [8], 1.66 µM (active).
As to `COC1=C(OC)C(=O)C(CCCCCCCCCCO)=C(C)C1=O`, the Potency in assay [1] is 10600 nM (active); in assay [2], 10.6 µM (active) and 13.2 µM (active); in assay [10] it was 4.11 µM (active) and 25.1 µM (active); in [11], 2.91 µM (active) and 5.01 µM (active). The Potency entry in assay [3], in [6] and in assay [7] was “inactive” in each case.
As to `Oc1ccc([C@@H]2Oc3ccc(O)cc3[C@@H]3CCC[C@@H]32)cc1`, the Potency was 5800 nM (active) in assay [1]; 4610 nM (active) in [2]; 11.8 µM (active) in [5]; 10.5 µM (active) in assay [8]; 7.08 µM (active) in assay [11].
Take `Cc1cc(Nc2cc(N3CCN(C)CC3)nc(Sc3ccc(NC(=O)C4CC4)cc3)n2)n[nH]1`: the Potency in assay [1] was 46.1 nM (active); in assay [2], 29.1 nM (active); in [3], 0.332 µM (active); in [5], 0.296 µM (active); in assay [6], 0.418 µM (active); in assay [7], 0.372 µM (active). Also, the values for the Potency in assay [8] and in [11] were 0.332 µM (active) and 15.8 µM (active), respectively.
With `CC(C)C[C@@H](C(=O)N[C@H](C(=O)OC1CCCC1)c1ccccc1)[C@H](O)C(=O)NO`, the Potency in assay [1] was 372 nM (active); in assay [2], 74.2 nM (active); in assay [3] it was 20.9 µM (active); in assay [11], 25.1 µM (active).
On to `C[C@@H]1COCCN1c1cc(=O)n2c(n1)N(Cc1cncc(Cl)c1)[C@H](C(F)(F)F)CC2`, for which the Potency in assay [1] was 6510 nM (active); in [2], 4110 nM (active); in assay [4], 9.33 µM (active); in assay [5], 9.33 µM (active). Besides, the activity (max response) in assay [10] is 2.98% (inactive). Moreover, the Potency entry in assay [11] was “inactive”.
As for `Oc1ccc(-c2ccc(-c3cc(Nc4cccc(CNC5CC5)c4)n[nH]3)cc2)c(O)c1`, the Potency in assay [1] is 833 nM (active); in [2], 461 nM (active); in assay [3], 2.35 µM (active); in assay [5], 2.35 µM (active); in assay [6], 1.66 µM (active); in assay [7], 4.69 µM (active). Further, the Potency in assay [10] was 25.1 µM (active); in assay [11] it was 10 µM (active).
As to `Cc1cc(C(=O)N2CCN(c3cccc(Cl)c3)CC2)n(-c2ccccc2)n1`, the Potency in assay [1] is 1460 nM (active); in assay [2], 1460 nM (active); in assay [3], 1.48 µM (active); in assay [5], 3.32 µM (active); in [7] it was 2.64 µM (active); in [8], 1.87 µM (active). The Potency in assay [11] is 0.447 µM (active).
Take `Cc1cc(Nc2cc(CN3CCOCC3)c3nc(C)c(Cc4ccc(Cl)cc4F)n3n2)n[nH]1`: the Potency in [1] was 146 nM (active) and 148 nM (active); in assay [2] it was 259 nM (active) and 235 nM (active); in assay [4], 7.43 µM (active); in assay [6], 1.66 µM (active); in [7] it was 2.09 µM (active); in assay [8] it was 1.48 µM (active). Moreover, in assay [10], the Potency is 2.51 µM (active).
In the case of `C[C@]1(CO)CN(c2cc(C(=O)Nc3ccc4c(c3)-c3c(c(C(N)=O)nn3-c3ccc(F)cc3)CC4)c(Cl)cn2)C[C@@]1(C)CO`, the Potency in [1] is 3660 nM (active); in assay [2] it was 2910 nM (active); in assay [3] it was 16.6 µM (active); in assay [5], 16.6 µM (active); in assay [6], 18.7 µM (active); in [8], 18.7 µM (active).
For `Nc1ncnc2c1c(-c1cnc3[nH]ccc3c1)nn2C1CCCC1`, the Potency in assay [1] is 920 nM (active) and 590 nM (active); in assay [2] it was 1.16 µM (active) and 1.18 µM (active); in assay [4], 1.48 µM (active); in assay [6], 5.26 µM (active); in [7], 3.72 µM (active); in assay [8] it was 5.9 µM (active). The Potency was 5.01 µM (active) in assay [10] and 2.82 µM (active) in assay [11].
For the compound `CC(C)n1nc(-c2ccc3oc(N)nc3c2)c2c(N)ncnc21`, the Potency in assay [1] was 36.6 nM (active) and 29.5 nM (active); in assay [2], 73.1 nM (active) and 46.8 nM (active); in assay [6], 0.0332 µM (active); in [7], 0.0469 µM (active); in assay [8] it was 0.469 µM (active); in assay [10] it was 0.1 µM (active). Besides, in [11], the Potency was 0.0708 µM (active).
With `CCn1cc(C(=O)O)c(=O)c2cc(F)c(N3CCN(C)CC3)cc21`, the Potency result in assay [1], in [6], in assay [7], in assay [8] and in assay [11] was “inactive” each time. Besides, the Potency result in assay [2] is “inactive and 16.6 µM (active)”; in assay [4], 4.69 µM (active); in assay [5], 4.18 µM (active). Moreover, the activity (max response) in [10] was 10.8% (inactive) and 4.42% (inactive).
